Compounds with a hit are over-represented: about 2.6% of the library has one in this group of screens.
A549 tox-1: Nrf2 qHTS screen for inhibitors: counterscreen for cytotoxicity; 0.16% of 390,000 active; Potency, µM (series often up to 46 µM), for inactives: top-dose activity change, negative = cytotoxicity, usual class: inhibitors; AID 504648, 2011; A549 ARE-Fluc cells, CellTiter-Fluor viability, 18-24 h; note: potency is the fitted concentration of half-maximal effect; % is set by controls: 0 for no effect and ±100 for the full control effect
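A549 ARE-Fluc cells in 5% FBS OPTI-MEM, 5000 cells/well, rested 2 h then exposed to compounds in concentration-response for 18-24 h at 37 °C. Viability by CellTiter-Fluor fluorescence (Ex 405/Em 525) after 30 min; luciferase luminescence (BugLite, 15 min, RT) read afterwards.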
Nrf2 activator: qHTS of Nrf2 Activators. AREc32 ARE-luciferase reporter (MCF7-derived line), luminescence, 24 h. Potency, µM (doses to about 46.1 µM), without a hit: top-dose activation, most hits filed as activators. 0.31% of 410,000 active; note: potency is the fitted concentration of half-maximal effect; % of control where 0% means no effect; nearly all actives have a fitted effect of over 65% in size
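For detection, Steady-Glo was added and plates sat 30 min at RT; before that, AREc32_Fluc cells grown overnight in OPTI-MEM/5% FBS had been treated with 23 nL compound for 24 hr at 37 deg C.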
A-T KAP1 phos: qHTS Assay for Identifying a Potential Treatment of Ataxia-Telangiectasia | Potency, µM (highest dose often 57.5 µM), for the others: at the highest dose activation, usual class: activators | F2112 A-T fibroblasts, KAP-1 phosphorylation AlphaLISA; neocarzinostatin DNA damage 30 min before lysis | 0.19% of 320,000 active; note: potency is the fitted concentration of half-maximal effect; % of control where 0% means no effect; nearly all actives have a fitted effect of over 45% in size
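ATM-like activity read as KAP-1 phosphorylation via AlphaLISA donor/acceptor antibody pairs after lysis and 6 hr at 25C. Cells were ATM-null patient fibroblasts (F2112, hTERT), dosed 60 min, then exposed to the DSB inducer NCS for 30 min.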
TCR activator: Activators of T cell receptors: qHTS campaign | Potency, µM (titrated, usually from 9.22 µM), inactives show top-dose activation of IL-2 secretion, most hits filed as activators | 330,000 tested, under 10 active | primary human leukocytes, anti-CD3, IL-2 HTRF, 48 h; note: % of control where 0% means no effect
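Readout: HTRF IL-2, Eu-cryptate/d2 antibody pair, 320nm excitation, 665nm emission. Stimulus: a-CD3 beads, no co-stimulation. Cells: primary human leukocytes. Exposure: 48 hr with compound.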
Nrf2 block: Nrf2 qHTS screen for inhibitors | A549 ARE-Fluc reporter, luciferase luminescence, 18-24 h | Potency, µM (titrated, usually from 46 µM), for the others: at the top dose activity change, negative = inhibition, usual class: inhibitors | 2.1% of 360,000 active; note: potency is the fitted concentration of half-maximal effect; % is set by controls: 0 for no effect and ±100 for the full control effect; nearly all actives have a fitted effect of over 60% in size
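A549 ARE_Fluc cells, 5000/well, 5% FBS OPTI-MEM; compounds in dose-response, 18-24 h at 37 °C/5% CO2; CellTiter-Fluor viability read (Ex 405/Em 525), then BugLite luciferase luminescence = Nrf2 activity.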
CCT modulator: High-Throughput Screening for Modulators of Cytosolic Chaperonin Activity; purified chaperonin ATPase assay, HTRF ADP detection, 30 min; activity change, % (no concentration beside the values), hits read low; 0.3% of 360,000 active; in the data active = activity change below about -30%; note: % is set by controls: 0 for no effect and ±100 for the full control effect
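Enzyme 40 or 20 nM (batch-dependent) in Tris pH 7.4/KCl/MgCl2/DTT; cpd 76 uM single point; ATP 10 uM; 30 min 37 °C; Transcreener ADP HTRF detection, 30 min RT; ratio 665/615.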
FLuc counter 3: Nrf2 qHTS screen for inhibitors: Purified Fluc Biochemical Counterscreen for Hit Validation | shares compounds with Nrf2 block | purified firefly luciferase, luminescence inhibition | Potency, µM (series often up to 57.5 µM), for the others: at the top dose activity change, negative = inhibition, most hits filed as inhibitors | 4% of 1,400 active | AID 720522, 2013; note: potency is the fitted concentration of half-maximal effect; % is set by controls: 0 for no effect and ±100 for the full control effect; nearly all actives have a fitted effect of over 65% in size
Target sequence (P08659 whole entry, looked up): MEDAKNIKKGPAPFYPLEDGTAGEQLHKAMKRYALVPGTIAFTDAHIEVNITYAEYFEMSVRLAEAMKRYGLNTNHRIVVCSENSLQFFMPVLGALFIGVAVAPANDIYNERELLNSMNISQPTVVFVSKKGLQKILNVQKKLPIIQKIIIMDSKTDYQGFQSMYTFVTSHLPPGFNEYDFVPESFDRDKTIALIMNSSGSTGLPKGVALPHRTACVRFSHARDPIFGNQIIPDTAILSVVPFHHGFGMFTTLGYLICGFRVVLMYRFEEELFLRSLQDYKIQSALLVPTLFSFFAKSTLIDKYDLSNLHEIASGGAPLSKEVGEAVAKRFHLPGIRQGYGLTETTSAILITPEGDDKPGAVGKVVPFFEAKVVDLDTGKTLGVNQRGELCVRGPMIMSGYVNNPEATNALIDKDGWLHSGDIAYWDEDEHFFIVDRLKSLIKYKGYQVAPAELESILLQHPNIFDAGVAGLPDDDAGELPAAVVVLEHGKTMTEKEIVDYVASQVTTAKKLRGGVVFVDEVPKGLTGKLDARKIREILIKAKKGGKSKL
A549 tox-2: Nrf2 qHTS screen for inhibitors: A549 ARE-Fluc Cytotoxicity Counterscreen for Hit Validation. shares compounds with Nrf2 block. A549 ARE-Fluc cells, cytotoxicity counterscreen. Potency, µM (top dose mostly 46.1 µM), without a hit: at the highest dose activity change, negative = cytotoxicity, hits mostly inhibitors. 2% of 1,400 active. AID 720523, 2013;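 note: potency is the fitted concentration of half-maximal effect; cells exposed to compounds for 18 to 24 hours; % is set by controls: 0 for no effect and ±100 for the full control effect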
Nrf2 ARE inh: Nrf2 qHTS screen for inhibitors: Nrf2 A549 ARE-Fluc Confirmation Assay for Hit Validation. shares compounds with Nrf2 block. A549 ARE-firefly luciferase reporter, luminescence. Potency, µM (doses to about 46.1 µM), for inactives: at the highest dose activity change, negative = inhibition, most hits filed as inhibitors. 74% of 1,400 active. AID 720524, 2013; note: potency is the fitted concentration of half-maximal effect; % is set by controls: 0 for no effect and ±100 for the full control effect; nearly all actives have a fitted effect of over 65% in size
* marks the source's active call; other numbers are inactive results; [ ] = dose if it differs, or a comment. Unless noted, calls come from the whole dose curve; as a rule, active = well fitted curve in the direction sought with a large enough effect; inconclusive = small, poorly fitted or top-dose-only effect, or another doubt; inactive = no such curve, though single readings can be large; an effect the other way counts as inactive or inconclusive.

For COc1ccc(CC(N)c2csc(NC(=O)c3cc(C(C)(C)C)nn3Cc3ccccc3)n2)cc1 (stereo not given) the results were Nrf2 activator -5% and CCT modulator 1.
COC(=O)c1cc(=O)n(Cc2cccs2)c(=Nc2ccc(F)cc2)s1 was read as A549 tox-1 -12%, Nrf2 activator -5%, A-T KAP1 phos 8%, TCR activator 1%, Nrf2 block -9% and CCT modulator 0.
`CCOC(=O)CNC(=O)C1CCCCC1` gave A549 tox-1 6% and Nrf2 block inconclusive.
CCN(CC)S(=O)(=O)c1ccc(/C=C/C(=O)Nc2ccc(Br)cc2F)cc1 was read as A549 tox-1 -3%, Nrf2 activator 4%, A-T KAP1 phos 5%, TCR activator 0%, Nrf2 block 9.2µM*, CCT modulator -1, FLuc counter 3 -9%, A549 tox-2 -2% and Nrf2 ARE inh 4.6µM*.
Cc1ccc(CNC(=O)Cn2ccn(-c3cccc(Cl)c3)c(=O)c2=O)cc1 was read as A549 tox-1 0%, Nrf2 activator 1% and Nrf2 block 0%.
`O=S1(=O)N=C(Oc2ccc(C(F)(F)F)cc2)c2ccccc21` gave A549 tox-1 1% and Nrf2 block 7%.
For O=C(N/C(=C/c1cccc(Br)c1)c1nc(=S)[nH][nH]1)c1ccccc1 the results were A549 tox-1 -3%, Nrf2 activator inconclusive, A-T KAP1 phos -8%, TCR activator -2%[46.1 µM], Nrf2 block 5% and CCT modulator -4.
`CC(=NNc1ccc2ccccc2n1)c1ccccc1O` gave A549 tox-1 1%, Nrf2 activator inconclusive, TCR activator 4%, Nrf2 block inconclusive, CCT modulator -2, FLuc counter 3 0.038µM*, A549 tox-2 -6% and Nrf2 ARE inh inconclusive.
CN1/C(=C\C(=O)C[n+]2ccc(C(=O)c3ccccc3)cc2)C(C)(C)c2ccccc21 was read as A549 tox-1 -19%, Nrf2 activator 0%, A-T KAP1 phos -14%, TCR activator -5%, Nrf2 block 5.2µM*, CCT modulator 1, FLuc counter 3 -1%, A549 tox-2 -17% and Nrf2 ARE inh 5.2µM*.
`Cc1ccc(Cl)cc1N1CCN(C(=O)c2cc3c(=O)[nH]c4ccccc4c3n2C)CC1` gave A549 tox-1 -20%, Nrf2 activator 0%, TCR activator 3%, Nrf2 block 4.1µM*, CCT modulator -2, FLuc counter 3 2%, A549 tox-2 -25% and Nrf2 ARE inh inconclusive.
Screening CCCC12CN3CC(C)(CN(C1)C31C(=O)Nc3ccc(C)cc31)C2=O (stereo not given) returned A549 tox-1 13%, Nrf2 activator 0%, A-T KAP1 phos -7%, Nrf2 block 0% and CCT modulator 0.
For CC(C)(C)OC(=O)NCCCC[C@H](NC(=O)c1nc[nH]c1C(=O)NC(c1ccccc1)c1ccccc1)C(=O)OC(C)(C)C the results were A549 tox-1 inconclusive, Nrf2 activator 4%, A-T KAP1 phos -15%, TCR activator 4%, Nrf2 block 3.7µM*, CCT modulator 0, FLuc counter 3 0%, A549 tox-2 inconclusive and Nrf2 ARE inh 21µM*.
Screening CCC(CC)C(=O)Nc1ccc(Sc2ccc([N+](=O)[O-])cc2)cc1 returned A549 tox-1 inconclusive, Nrf2 activator 5%, A-T KAP1 phos 14%, TCR activator -3%, Nrf2 block 3.7µM*, CCT modulator 1, FLuc counter 3 1%, A549 tox-2 -10% and Nrf2 ARE inh 18µM*.
`COc1ccc(-c2nc(CN3CCN(c4ncnc5ccccc45)CC3)c(C)o2)c(OC)c1` gave A549 tox-1 inconclusive, Nrf2 activator 0%, A-T KAP1 phos -4%[11.5 µM], TCR activator 2%, Nrf2 block 8.2µM*, CCT modulator 4, FLuc counter 3 2%, A549 tox-2 -13% and Nrf2 ARE inh 8.2µM*.
Screening CN1C(=O)Cc2cc(S(=O)(=O)CCC(=O)Nc3ccc(OC(F)(F)F)cc3)ccc21 returned A549 tox-1 -8%, Nrf2 activator 2% and Nrf2 block -10%.
Screening O=S(=O)(c1ccccc1)N1CCC(O)(CSc2ccc(F)cc2)CC1 returned A549 tox-1 inconclusive, Nrf2 activator 0%, A-T KAP1 phos 2%, TCR activator 1%, Nrf2 block 4.1µM*, CCT modulator -4, FLuc counter 3 0%, A549 tox-2 -7% and Nrf2 ARE inh 6.5µM*.
O=C(Nc1ccccc1C(=O)OCc1cc(=O)n2ccsc2n1)c1ccc(Cl)cc1 was read as A549 tox-1 10% and Nrf2 activator 15%.
Screening CCCC(c1nnnn1CS(=O)(=O)c1ccc(C)cc1)N1CCN(c2ccccc2)CC1 (stereo not given) returned A549 tox-1 5%, Nrf2 activator -1%, A-T KAP1 phos 3%, TCR activator 1%, Nrf2 block -1% and CCT modulator -2.
For CCOC(=O)c1c(C)nc2c(c1-c1cc(OC)ccc1OC)C(=O)c1ccccc1-2 the results were A549 tox-1 -6%, Nrf2 activator 2%, A-T KAP1 phos 5%, TCR activator 2%, Nrf2 block 1% and CCT modulator 1.
